Here are results for 86 sequences from the supplement of paper PMC3334620.

The full ranking holds about 33,000 sequences; the median of “E-score (-0.5 to 0.5)” is about -0.054, and the highest 2% start at about 0.35. The full list was thinned out, with the highest values kept by preference.

In this assay the target is T1, Stb5 (UniProt P38699).
T1 sequence: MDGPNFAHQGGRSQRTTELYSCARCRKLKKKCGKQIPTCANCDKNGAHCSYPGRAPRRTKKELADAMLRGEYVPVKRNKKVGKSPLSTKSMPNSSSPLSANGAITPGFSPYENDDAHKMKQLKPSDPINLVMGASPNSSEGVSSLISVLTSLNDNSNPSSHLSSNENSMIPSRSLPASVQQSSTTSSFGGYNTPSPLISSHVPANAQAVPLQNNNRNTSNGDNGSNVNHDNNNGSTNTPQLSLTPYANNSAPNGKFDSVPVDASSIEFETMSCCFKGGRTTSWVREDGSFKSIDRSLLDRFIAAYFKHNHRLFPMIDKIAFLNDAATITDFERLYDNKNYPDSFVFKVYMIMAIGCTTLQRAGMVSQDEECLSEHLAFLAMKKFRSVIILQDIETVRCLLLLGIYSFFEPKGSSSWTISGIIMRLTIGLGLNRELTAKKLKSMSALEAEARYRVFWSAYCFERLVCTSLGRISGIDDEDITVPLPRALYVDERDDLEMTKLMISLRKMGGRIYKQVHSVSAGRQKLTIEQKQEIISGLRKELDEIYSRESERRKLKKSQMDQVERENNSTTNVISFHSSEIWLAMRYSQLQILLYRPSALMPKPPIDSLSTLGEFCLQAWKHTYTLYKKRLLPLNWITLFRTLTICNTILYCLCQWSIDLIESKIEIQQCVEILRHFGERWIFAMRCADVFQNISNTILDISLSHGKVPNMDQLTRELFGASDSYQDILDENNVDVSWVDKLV
As to the kind of experiment: PBM E-score (8-mer binding enrichment) (E-score (-0.5 to 0.5)); higher = stronger / more preferred TF binding. The conditions noted are these: protein concentration: 200 nM; construct: GST-full length. An outline of the steps:
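PURExpress in vitro transcription/translation supplied GST-tagged yeast transcription factors, either full-length or DNA-binding domain. Applied at about 100-200 nM to universal all-10-mer Agilent arrays double-stranded by primer extension, the bound protein was detected with fluorescent anti-GST. E-scores, modified Wilcoxon-Mann-Whitney statistics, were given by the Universal PBM Analysis Suite to ungapped eight-base words pooled with their reverse complements after masliner normalisation.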
For AGACCGCT, the “PBM E-score” value came out at 0.345. As for AATCCCGC, the figure is 0.398; as for AACGGGTA, 0.102.

On to AAATACCG, for which the “PBM E-score” value is 0.432. As to AAGGGGAA, the “PBM E-score” value stood at -0.188. For ATAGCCGC the value was 0.312. On to CCGCGCGC, for which the “PBM E-score” value is 0.281. For CCGCGGAG the value was 0.298; for AACCGCTA, 0.0216. As for CACCGGGG, the figure is 0.33; as for TCCACCAA, -0.103. As for ATCCAAAT, the figure is -0.103; as for GATATAGA, -0.162; as for GCGCCAGC, 0.112.

As to CGGTGGCA, the “PBM E-score” value was 0.299. For AGGGTCTA, the “PBM E-score” value came to -0.0622.

For AACGCCCG, the “PBM E-score” value amounted to 0.24.

Turning to AACCGCCC, the “PBM E-score” value is 0.107. As for AAGGTGCT, the figure is -0.0966.

With ACGGCAAA, the “PBM E-score” value is 0.235. For AGCGACTG, the “PBM E-score” value was -0.328. As for AAACCGGT, the figure is 0.304; as for ACGGTCAA, 0.126. For GCCCGCCA the value was 0.284; for CCACCGAC, 0.346.

CGCAGAGC: the “PBM E-score” value is -0.0211.

CGTTGGAC: the “PBM E-score” value is -0.0247.

Turning to CCCAGTAG, the “PBM E-score” value came out at -0.128. For CACAAGCG the value was -0.0542; for CGCGGACC, 0.319.

GTACTCAA: the “PBM E-score” value amounted to -0.185. As for ACCGCTCG, the “PBM E-score” value turned out to be 0.357.

As for AGCGGCGG, the “PBM E-score” value was 0.401.

For the sequence CAATACCG, the “PBM E-score” value came out at 0.332. Turning to ACATTAGC, the “PBM E-score” value stood at -0.083. As for CGGAACTC, the figure is 0.0793; as for AGCGGTGG, 0.346. As for CCCCGACG, the “PBM E-score” value worked out at 0.449. As for AAAACCCC, the figure is 0.355; as for GCCGCGCC, 0.221.

With AAACTCAC, the “PBM E-score” value worked out at -0.172. As for CGTCCGTC, the figure is 0.21. CGCAAAGA: the “PBM E-score” value turned out to be 0.016. For CCGCGGTA the value was 0.399; for ATGTCCGC, 0.443.

For CCACATTC, the “PBM E-score” value was determined as -0.0853. As for ATCTTTGA, the figure is -0.157; as for GGGTATCA, -0.079. As for TACACCGA, the figure is 0.414; as for TACATATA, 0.0481; as for CCCGCCCA, 0.258. For ACCGCCAC the value was 0.316; for CGGGTCTA, 0.412; for AGATAACA, -0.0529. For the sequence CGGTCTCA, the “PBM E-score” value is 0.376. For ACGCCTAT the value was -0.198.

Consider ATCCTATA, for which the “PBM E-score” value was -0.0861. For CGCCGCCG the value was 0.369.

As for ACATTAGA, the “PBM E-score” value is -0.214. As for CGACCAGC, the figure is 0.128; as for CTACCGAA, 0.0544; as for CGCAGACA, -0.0673. With CGAGCGGC, the “PBM E-score” value came out at 0.318.

As for TGGAATAA, the “PBM E-score” value is -0.14. For TGTCCCAA the value was -0.0294. As for CATGCCGC, the figure is 0.312; as for ACGTTGTA, -0.0486. As for AGGCCCGC, the figure is 0.36; as for CCTCGGTA, 0.223; as for ACCGCCCC, 0.367. With AACACCCA, the “PBM E-score” value was found to be -0.0193. As for CAATTCGC, the figure is 0.0656; as for CTAACTCC, 0.288.

Take CCGCGGGC: the “PBM E-score” value is 0.335. Take ACAGTGAA: the “PBM E-score” value was -0.147. For ATGGCAAC the value was -0.184. As for ATCAACGA, the figure is 0.0713; as for CCCACCGG, 0.303; as for GCGCGGCA, 0.237. ATAAGACC: the “PBM E-score” value amounted to 0.397.

Regarding AATATCCG, the “PBM E-score” value is 0.39.

As to CGGCCTCC, the “PBM E-score” value is 0.129.

As for ATCGCCGG, the “PBM E-score” value was determined as 0.368. As for ATCCGCCA, the figure is 0.18; as for CACACCAC, -0.199; as for GACAAAGA, -0.0701.
